From PubChem BioAssay (NCI)
The panel holds about 83,000 compounds, 20% with a hit somewhere; the sample as a whole holds those more often.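 How to read the values: 0–100, growth inhibition (40 = 60% inhibited); 0, no net growth; -100 to 0, cell death (-40 = 40% of starting cells died; -100 = all dead).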 The source made the active and inactive calls. How the source made its calls: active means growth percent below 10; inactive means the rest.

Tested on: BT-549 breast
Experiment: NCI-60 one-dose screen, 48 h (100 = growth as untreated, 0 = no growth, -100 = all killed)
Details: 10 µM unless noted

| SMILES | growth |
| --- | --- |
| CC(C)(C)OC(=O)NCc1ccc(CNc2c([N+](=O)[O-])cnc3ccccc23)cc1 | 54.8% (inactive) |
| NC(=O)n1c(=O)n(-c2cccc(C(F)(F)F)c2)c(=O)c2cc(-c3ccc(F)cc3F)ccc21 | -12.5% (active) |
| CN1CCN(Cc2ccc(NC(=O)c3cncc(C#Cc4cnc5ccc(OCCCS(C)(=O)=O)nn45)c3)cc2C(F)(F)F)CC1 | -21.5% (active) |
| COc1ccc(NC2=C(Br)C(=O)C(C)=C(C)C2=O)cc1OC | 112% (inactive) |
| O=C1[C@@H]2Cc3c([nH]c4ccccc34)[C@H](c3ccc(Cl)cc3)N2C(=O)CN1C1CCN(Cc2ccccc2)CC1 | 72.1% (inactive) |
| CCOc1cccc(/C(N)=N/C(N)=N/c2nc3ccccc3s2)c1 | 102% (inactive) |
| O=C1CSC(c2cn(-c3ccccc3)nc2-c2ccc(Cl)cc2)N1c1ccccc1 (configuration not stated) | 109% (inactive) |
| CC(Nc1c(C#N)cnc2ccc(-c3cncc(-c4n[nH]c(=O)o4)c3)cc12)c1ccccc1 (configuration not stated) | -20.1% (active) |
| CCCCN1C(=O)/C(=c2\sc3n(c2=O)C2C(NN=3)N(CC)C(=O)N2CC)c2cccc(C)c21 (configuration not stated) | 82.4% (inactive) |
| Brc1cc(-c2cc(-c3ccc4c(c3)OC=CO4)[nH]n2)cs1 | 109% (inactive) |
| N#C/C(=C\c1cccc2c1OCO2)C(=O)Nc1sc2c(c1C#N)CCCC2 | 107% (inactive) |
| CN1CCN(Cc2ccc(NC(=O)c3cncc(C#Cc4cnc5ccc(O[C@@H]6CCOC6)nn45)c3)cc2C(F)(F)F)CC1 | -81.9% (active) |
| CCN(CC)CCOc1ccc(C(=C(C)c2ccc(OC)cc2)c2ccc(OCCN(CC)CC)cc2)cc1 | 47.9% (inactive) |
| O=c1nc(Nc2ccc([N+](=O)[O-])cc2O)sc2ccccc12 | 50.6% (inactive) |
| O=C(CCCCCCNC(=O)c1csc(Br)n1)NO | 88.4% (inactive) |
| COC(=O)[C@@H](Cc1c[nH]c2ccccc12)NC(=O)CCCCOc1cc(O)c2c(=O)cc(-c3ccccc3)oc2c1 | 90.7% (inactive) |
| Clc1cccc(/C=N/Nc2nc(N/N=C/c3cccc(Cl)c3)nc(N3CCCCC3)n2)c1 | 94.9% (inactive) |
| COC(=O)c1ccc(NC2=C(Cl)C(=O)C(C)=C(C)C2=O)cc1 | 77.5% (inactive) |
| O=C(CSc1nnc(-c2ccc(Cl)cc2)n1-c1ccccc1)Nc1ccccc1Cl | 53.8% (inactive) |
| CN(C)CCNc1ccc2ncc(C#Cc3cncc(C(=O)Nc4ccc(CN5CCN(C)CC5)c(C(F)(F)F)c4)c3)n2n1 | -8.5% (active) |
| Cc1cc(=O)oc2cc(OCCCOc3ccc(/C=C/C(=O)Nc4ccc(Br)cc4)cc3)ccc12 | 78.8% (inactive) |
| CC(=O)OC[C@@]12Oc3c(cccc3-c3ccc(O)c4c3O[C@]3(COC(C)=O)C(=C4O)C(=O)C[C@H](C)[C@@H]3OC(C)=O)C(O)=C1C(=O)C[C@H](C)[C@@H]2OC(C)=O | -1.88% (active) |
| COc1ccc(/C=N/NC(=O)CSc2nc(-c3cnccn3)cc(-c3cccs3)c2C#N)cc1OC | 38% (inactive) |
| O=c1c2cc(-c3ccc(F)cc3F)ccc2n(O)c(=O)n1-c1cccc(C(F)(F)F)c1 | -3.54% (active) |
| C#C[C@]1(O)CC[C@H]2[C@@H]3CC=C4c5sc(Nc6ncccc6C)nc5CC[C@]4(C)[C@H]3CC[C@@]21C | -1.46% (active) |
| CCCCCc1ccc(S(=O)(=O)Nc2cc(-c3csc(N)n3)ccc2OC)cc1 | 102% (inactive) |
| O=c1oc2ccc(-c3ccc(F)cc3F)cc2c(=O)n1-c1ccc(Br)cc1F | 30.9% (inactive) |

Tested on: MDA-MB-435 melanoma
Experiment: as above
Details: 10 µM unless noted

| SMILES | growth |
| --- | --- |
| C#C[C@]1(O)CC[C@H]2[C@@H]3CC=C4c5sc(NCc6ccccc6)nc5CC[C@]4(C)[C@H]3CC[C@@]21C | 82.2% (inactive) |
| Cn1cc(-c2cc3ncnc(Nc4ccc(NC(=O)Nc5cc(C(C)(C)C)on5)cc4)c3s2)cn1 | 17.5% (inactive) |
| CCc1cccc2c3c(sc12)C(c1ccc(F)cc1)C(C#N)=C(/N=C/c1ccc(Cl)cc1)O3 (configuration not stated) | -5.71% (active) |
| C1=CC(c2nn3c(-c4ccccc4)nnc3s2)=Cc2ccccc2O1 | 46.7% (inactive) |
| Cc1ccc(-c2csc(N/N=C/c3cccs3)n2)cc1 | 98% (inactive) |
| C#C[C@]1(O)CC[C@H]2[C@@H]3CC=C4c5sc(Nc6ccc(C)cn6)nc5CC[C@]4(C)[C@H]3CC[C@@]21C | -51.8% (active) |
| COC(=O)c1ccc(NC2=C(Cl)C(=O)c3nc(C)ccc3C2=O)cc1 | 60.6% (inactive) |
| CCCCCN1C(=O)/C(=c2\sc3n(c2=O)C2C(NN=3)N(CC)C(=O)N2CC)c2cccc(C)c21 (configuration not stated) | -13.6% (active) |
| COc1ccc(/C(=N\N=C(N)N)c2ccc(Cl)cc2)cc1OC | 58% (inactive) |
| CCCCCC[n+]1ccc(SCC(=O)n2ccc3ccccc32)c2ccccc21 | 101% (inactive) |
| NCCNC(=O)c1cccc(COc2ccccc2NC(=O)c2cc(Br)c(Br)[nH]2)c1 | 96.2% (inactive) |
| CC1CCN(CC(=O)Nn2c(COc3ccccc3)nc3ccccc3c2=O)CC1 | 5.85% (active) |
| CC(C)(C)Nc1nc2c(OCCc3ccccc3)cccn2c1-c1ccc([N+](=O)[O-])cc1 | 85.3% (inactive) |
| CC(C)(C)OC(=O)NCc1ccc(CNc2c([N+](=O)[O-])cnc3ccccc23)cc1 | 56.4% (inactive) |
| NC(=O)n1c(=O)n(-c2cccc(C(F)(F)F)c2)c(=O)c2cc(-c3ccc(F)cc3F)ccc21 | 0.406% (active) |
| CN1CCN(Cc2ccc(NC(=O)c3cncc(C#Cc4cnc5ccc(OCCCS(C)(=O)=O)nn45)c3)cc2C(F)(F)F)CC1 | -22.7% (active) |
| COc1ccc(NC2=C(Br)C(=O)C(C)=C(C)C2=O)cc1OC | 102% (inactive) |
| O=C1[C@@H]2Cc3c([nH]c4ccccc34)[C@H](c3ccc(Cl)cc3)N2C(=O)CN1C1CCN(Cc2ccccc2)CC1 | 54.8% (inactive) |
| CCOc1cccc(/C(N)=N/C(N)=N/c2nc3ccccc3s2)c1 | 99.9% (inactive) |
| O=C1CSC(c2cn(-c3ccccc3)nc2-c2ccc(Cl)cc2)N1c1ccccc1 (configuration not stated) | 103% (inactive) |

| SMILES | growth |
| --- | --- |
| CC(Nc1c(C#N)cnc2ccc(-c3cncc(-c4n[nH]c(=O)o4)c3)cc12)c1ccccc1 (configuration not stated) | 24% (inactive) |
| CCCCN1C(=O)/C(=c2\sc3n(c2=O)C2C(NN=3)N(CC)C(=O)N2CC)c2cccc(C)c21 (configuration not stated) | -31% (active) |
| Brc1cc(-c2cc(-c3ccc4c(c3)OC=CO4)[nH]n2)cs1 | 28.4% (inactive) |
| N#C/C(=C\c1cccc2c1OCO2)C(=O)Nc1sc2c(c1C#N)CCCC2 | 103% (inactive) |
| CN1CCN(Cc2ccc(NC(=O)c3cncc(C#Cc4cnc5ccc(O[C@@H]6CCOC6)nn45)c3)cc2C(F)(F)F)CC1 | -97.6% (active) |
| CCN(CC)CCOc1ccc(C(=C(C)c2ccc(OC)cc2)c2ccc(OCCN(CC)CC)cc2)cc1 | -71.5% (active) |
| O=c1nc(Nc2ccc([N+](=O)[O-])cc2O)sc2ccccc12 | -42.9% (active) |
| O=C(CCCCCCNC(=O)c1csc(Br)n1)NO | 12% (inactive) |
| COC(=O)[C@@H](Cc1c[nH]c2ccccc12)NC(=O)CCCCOc1cc(O)c2c(=O)cc(-c3ccccc3)oc2c1 | 91.6% (inactive) |
| Clc1cccc(/C=N/Nc2nc(N/N=C/c3cccc(Cl)c3)nc(N3CCCCC3)n2)c1 | 90.4% (inactive) |
| COC(=O)c1ccc(NC2=C(Cl)C(=O)C(C)=C(C)C2=O)cc1 | 7.22% (active) |
| O=C(CSc1nnc(-c2ccc(Cl)cc2)n1-c1ccccc1)Nc1ccccc1Cl | 80.9% (inactive) |
| CN(C)CCNc1ccc2ncc(C#Cc3cncc(C(=O)Nc4ccc(CN5CCN(C)CC5)c(C(F)(F)F)c4)c3)n2n1 | 40.5% (inactive) |
| Cc1cc(=O)oc2cc(OCCCOc3ccc(/C=C/C(=O)Nc4ccc(Br)cc4)cc3)ccc12 | 97.3% (inactive) |
| CC(=O)OC[C@@]12Oc3c(cccc3-c3ccc(O)c4c3O[C@]3(COC(C)=O)C(=C4O)C(=O)C[C@H](C)[C@@H]3OC(C)=O)C(O)=C1C(=O)C[C@H](C)[C@@H]2OC(C)=O | 13% (inactive) |
| COc1ccc(/C=N/NC(=O)CSc2nc(-c3cnccn3)cc(-c3cccs3)c2C#N)cc1OC | 78.9% (inactive) |
| O=c1c2cc(-c3ccc(F)cc3F)ccc2n(O)c(=O)n1-c1cccc(C(F)(F)F)c1 | 1.71% (active) |
| C#C[C@]1(O)CC[C@H]2[C@@H]3CC=C4c5sc(Nc6ncccc6C)nc5CC[C@]4(C)[C@H]3CC[C@@]21C | -39.3% (active) |
| CCCCCc1ccc(S(=O)(=O)Nc2cc(-c3csc(N)n3)ccc2OC)cc1 | 107% (inactive) |
| O=c1oc2ccc(-c3ccc(F)cc3F)cc2c(=O)n1-c1ccc(Br)cc1F | 66.9% (inactive) |
